PubChem BioAssay (NCATS)
“And” between values parts separate entries of the source, which are not always exact repeats. Equal entries are not always repeated. Records with an inconclusive call do not appear. A call without a number means that no potency is given here. Unmarked numbers belong to inactive results. The source made the active and inactive calls. Calls follow the shape of the dose curve; as a rule, active = well fitted curve in the direction sought with a large enough effect; inconclusive = small, poorly fitted or top-dose-only effect, or another doubt; inactive = no such curve, though single readings can be large; an effect the other way counts as inactive or inconclusive.

How the values were obtained:
[1] = target: Lysine-specific demethylase 5B (Homo sapiens) (UniProt Q9UGL1); assay: Optimization screen for KDM5B Histone Demethylases FDH coupled qHTS against the LOPAC library (AID 1347166)
Lysine-specific demethylase 5B (Homo sapiens), sequence (Q9UGL1 whole entry, looked up): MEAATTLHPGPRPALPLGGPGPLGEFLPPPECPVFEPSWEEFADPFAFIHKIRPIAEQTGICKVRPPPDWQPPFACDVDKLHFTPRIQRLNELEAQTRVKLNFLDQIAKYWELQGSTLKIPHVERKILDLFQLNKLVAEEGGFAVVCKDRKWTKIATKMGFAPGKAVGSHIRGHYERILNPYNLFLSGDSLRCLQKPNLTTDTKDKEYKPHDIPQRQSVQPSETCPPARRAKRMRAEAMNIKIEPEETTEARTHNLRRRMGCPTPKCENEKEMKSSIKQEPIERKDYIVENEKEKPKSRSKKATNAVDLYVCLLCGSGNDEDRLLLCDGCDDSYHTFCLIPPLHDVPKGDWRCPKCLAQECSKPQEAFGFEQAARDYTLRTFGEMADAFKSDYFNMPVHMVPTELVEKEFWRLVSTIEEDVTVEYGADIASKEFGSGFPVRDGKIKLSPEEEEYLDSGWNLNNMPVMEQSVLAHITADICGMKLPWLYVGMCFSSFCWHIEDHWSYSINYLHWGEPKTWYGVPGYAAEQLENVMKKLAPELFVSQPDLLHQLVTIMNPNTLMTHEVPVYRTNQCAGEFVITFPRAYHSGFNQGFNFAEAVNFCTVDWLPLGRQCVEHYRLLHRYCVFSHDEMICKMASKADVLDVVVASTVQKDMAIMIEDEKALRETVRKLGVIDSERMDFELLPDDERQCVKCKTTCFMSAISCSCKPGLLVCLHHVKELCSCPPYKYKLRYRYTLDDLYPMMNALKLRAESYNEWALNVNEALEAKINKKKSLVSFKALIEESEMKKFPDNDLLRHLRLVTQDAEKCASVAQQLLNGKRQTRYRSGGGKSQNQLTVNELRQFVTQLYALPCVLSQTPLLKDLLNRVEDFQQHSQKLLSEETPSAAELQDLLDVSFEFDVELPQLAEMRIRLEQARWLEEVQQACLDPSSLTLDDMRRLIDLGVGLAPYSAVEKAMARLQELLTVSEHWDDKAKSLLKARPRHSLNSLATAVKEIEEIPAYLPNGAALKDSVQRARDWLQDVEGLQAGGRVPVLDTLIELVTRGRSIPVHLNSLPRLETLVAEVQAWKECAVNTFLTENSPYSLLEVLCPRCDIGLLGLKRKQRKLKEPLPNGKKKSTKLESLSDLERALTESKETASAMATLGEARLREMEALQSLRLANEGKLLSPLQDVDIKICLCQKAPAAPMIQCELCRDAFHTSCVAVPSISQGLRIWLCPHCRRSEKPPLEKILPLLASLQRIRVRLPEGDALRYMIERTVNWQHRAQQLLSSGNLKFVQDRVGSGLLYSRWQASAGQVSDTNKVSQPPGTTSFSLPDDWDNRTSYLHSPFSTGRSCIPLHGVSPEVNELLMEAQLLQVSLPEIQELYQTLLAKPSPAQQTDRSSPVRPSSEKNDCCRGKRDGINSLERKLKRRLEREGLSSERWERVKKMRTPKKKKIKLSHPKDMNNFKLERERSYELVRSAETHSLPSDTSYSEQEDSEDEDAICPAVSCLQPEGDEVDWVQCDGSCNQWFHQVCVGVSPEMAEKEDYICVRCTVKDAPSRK
In short: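 KDM5BDeltaAP (200nM final) in 50mM HEPES pH 7.5, 0.01% Tween-20 was preincubated with compound for 10 min at room temperature. A substrate mix of 12.5uM H3K4Me3, 25uM a-ketoglutarate, ascorbate, Fe2+, NAD+ and formaldehyde dehydrogenase was then added. NADH fluorescence (340/450 nm) was read initially and after 30 min.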

[2] = tested on: Zika virus NS2B-NS3 protease (linked construct); assay: Primary screen NINDS Rhodamine qHTS for Zika virus inhibitors (AID 1347160); also: nearly all actives have a fitted effect of over 55% in size; also: potency is read from the fitted curve at half-maximal effect
In short: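 Rhodamine110-peptide cleavage (1.5 µM substrate) by 25 nM linked NS2B-NS3 enzyme at pH 8.0 (Tris, Tween 20), after 15 min RT preincubation with compounds; 15-min fluorescence change normalized to controls and Hill-fitted.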

[3] = ZIKV-mCherry secondary qHTS for Zika virus inhibitors (AID 1347158); also: top concentration of the series differs between compounds
In short: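 This orthogonal imaging screen measured ZIKV-mCherry infection of Vero cells exposed to compound, MOI 1, 48-72 h. Percent infection came from segmented nuclei scored mCherry-positive above 3 SD of negative controls.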

[4] = tested on: Zika virus NS2B-NS3 protease (linked); assay: 384 well plate NINDS AMC confirmatory qHTS for Zika virus inhibitors (AID 1347163); conditions: Recombinant NS2B-NS3 protease, Ac-VKTGKR-AMC fluorescence; also: potency is read from the fitted curve at half-maximal effect; nearly all actives have a fitted effect of over 50% in size
In short: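 Enzyme (5, 30 or 60 nM final) first met test compounds for ~15 min. The AMC-tagged peptide Ac-VKTGKR-AMC followed at 30 microM. Fluorescence was then recorded at 25 min and scaled against no-enzyme and no-inhibitor wells.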

[5] = tested on: Zika virus NS2B-NS3 protease (linked construct); assay: 384 well plate NINDS Rhodamine confirmatory qHTS for Zika virus inhibitors (AID 1347164); conditions: rhodamine-110 peptide substrate fluorescence;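 also: fluorescence from protease cleavage of Ac-LKRR-rhodamine 110 substrate; potency is read from the fitted curve at half-maximal effect; nearly all actives have a fitted effect of over 65% in size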
In short: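 Linked protease at a final 5 nM, 30 nM or 60 nM was preincubated ~15 min with compounds, then given 10 microM Ac-LKRR-Rhodamine 110. Fluorescence (ex 485/em 538 nm) after 25 min in the dark at room temperature.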

[6] = Tertiary RLuc qRT-PCR qHTS assay for Zika virus inhibitors (AID 1347169); also: top concentration of the series differs between compounds; nearly all actives have a fitted effect of over 55% in size
In short: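 Vero cells (1,000 per well) plated overnight at 37 degrees C, treated with compound in DMSO, then infected with recombinant ZIKV-RLuc (Cambodian) at MOI 1-2 for 48-72 hrs. Live-cell Renilla luciferase substrate added; luminescence read after 1-1.5 hrs.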

[7] = Confirmatory screen GU Rhodamine qHTS for Zika virus inhibitors qHTS (AID 1347157); also: nearly all actives have a fitted effect of over 70% in size; also: potency is read from the fitted curve at half-maximal effect
Source text: Avindra Nath, Ph.D., National Institute of Neurological Disorders and Stroke (NINDS), Bethesda, MD
Radhakrishnan Padmanabhan, Ph.D., Georgetown University (GU), Washington D.C.
Zika Virus causes congenital defects, including microcephaly and is associated with Guillain-Barre syndrome, eningoencephalitis and myelitis in infected adult. […] Using a target-based approach, we hope to establish a screening paradigm to uncover novel, cell-active NS2B-NS3 protease (Zika Virus) specific inhibitors from NCATS' collection of small molecules using qHTS.
Four assay panel was created to identify potential Zika Virus inhibitors. Namely, (1) GU unlinked NS2B-NS3 AMC tagged protease qHTS, (2) GU unlinked NS2B-NS3 Rhodamine tagged protease qHTS, (3) NINDS linked NS2B-NS3 AMC tagged protease qHTS, (4) NINDS linked NS2B-NS3 Rhodamine tagged protease qHTS. Active compounds were re-acquired and re-screened to confirm inhibition. Inhibitors were further screened against various confirmatory and counterscreens in dose response format.
Early Translation Branch (ETB)
National Center for Advancing Translational Sciences (NCATS), Rockville, MD
National Institute of Health (NIH), Bethesda, Maryland
Padmanabhan lab provided the NS2B hydrophilic domain and NS3 protease domain in a noncovalent complex used for the unlinked assay. Control compound aprotinin is obtained from Thermo Scientific (#78432; Waltham, Massachusetts). […]
Briefly, 3 microL of enzyme (25 nM final concentration), in assay buffer (10 mM Tris-HCl pH 8.0 with 0.01% Tween 20) were dispensed into a 1,536-well solid-bottom black plate (Greiner Bio One, Monroe, NC). […] Plates were then immediately read on a ViewLux High-throughput CCD imager (PerkinElmer, Waltham, MA) equipped with FITC fluorescence optics (480(20) nm excitation, 540(25) nm emission), then incubated (room temperature, protected from light) for 15 minutes (~15% conversion). The change in fluorescence intensity over the 15-minute reaction period was normalized against no-inhibitor and no-enzyme controls and the resulting percent inhibition data were fitted to a 4-parameter Hill equation. […]

[8] = Confirmatory screen NINDS Rhodamine qHTS for Zika virus inhibitors (AID 1347161); also: nearly all actives have a fitted effect of over 60% in size; also: potency is read from the fitted curve at half-maximal effect;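 as to activity change, negative = inhibition: purified Zika NS2B-NS3 protease with linked NS2B cofactor domain and Rhodamine110 peptide substrate; series mostly up to about 110 µM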
In short: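 Kinetic fluorescence (Ex 480 nm, Em 540 nm) over 15 min with 1.5 microM Rhodamine110 peptide and 25 nM linked protease.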

[9] = Vero cells viability qHTS for Zika virus inhibitors (AID 1347167)
In short: (§1)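 Luminescent ATP readout (CellTiter Glo) after 30 min at 37 degrees C gives viability; cells in DMEM + 4% FBS were treated 24 to 48 hours with compound, following overnight attachment.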

[10] = HepG2 cells viability qHTS for Zika virus inhibitors (AID 1347168); also: potency is read from the fitted curve at half-maximal effect
In short: as §1

Q: Which outcome [1] does the source give for O=C(O)CC[N+](=O)[O-] here?
A: inactive

Q: Which Potency [2] does the source give for Cc1c(C(=O)Nc2cccc(C(F)(F)F)c2)cc(-c2ccccc2)n1CCCN1CCOCC1 here?
A: inactive

Q: With Cc1[nH]nc2ccc(-c3cncc(OC[C@@H](N)Cc4c[nH]c5ccccc45)c3)cc12 as the compound, how does the Potency [2] read?
A: inactive

Q: Which outcome [3] does the source give for O=C(O)c1cc(Oc2ccc(C(F)(F)F)cc2Cl)ccc1[N+](=O)[O-] here?
A: inactive

Q: And the Potency [4]?
A: 562 µM (active)

Q: And the Potency [5]?
A: 316 µM (active)

Q: And the activity change, negative = inhibition [6]?
A: 35.5% [at 1.74 µM]

Q: For O=C(N[C@@H](COc1ccc2[nH]c(=O)[nH]c2c1)c1ccccc1)c1cccn(Cc2ccc(F)c(F)c2)c1=O, which Potency [2] is on record?
A: inactive

Q: With CC(C)(C)NC[C@H](O)c1ccc(O)cc1Cl as the compound, how does the Potency [2] read?
A: inactive

Q: With Cc1ccccc1-n1c(Cn2ncc3c(N)ncnc32)nc2cccc(C)c2c1=O as the compound, how does the Potency [2] read?
A: inactive

Q: For O=C1C(I)=CC(=C(c2cc(I)c(O)c(I)c2)c2ccccc2C(=O)O)C=C1I, which Potency [7] is on record?
A: 2.82 µM (active)

Q: What about the outcome [3] of the same compound?
A: inactive

Q: And the Potency [8]?
A: 2.51 µM (active)

Q: And the Potency [4]?
A: 50.1 µM (active)

Q: And the Potency [5]?
A: 8.91 µM (active)

Q: And the activity change, negative = inhibition [6]?
A: 34.1% [at 1.74 µM]

Q: Which Potency [2] does the source give for CCN(CC)C(=O)c1ccc(C2=CC3(CCNCC3)Oc3cccc(O)c32)cc1 here?
A: inactive

Q: For S=C(NC1CCCCC1)N1CCC(c2cnc[nH]2)CC1, which Potency [2] is on record?
A: inactive

Q: And the outcome [1]?
A: inactive

Q: For CC1(N2CCC(n3c([C@@H]4CCCNC4)nc4ccccc43)CC2)CCCCCCC1, which Potency [2] is on record?
A: inactive

Q: Which Potency [8] does the source give for CC(C)Oc1cccnc1N(C)C1CCN(Cc2ccccc2)CC1 here?
A: inactive

Q: What about the Potency [9] of the same compound?
A: inactive

Q: What about the Potency [10] of the same compound?
A: inactive

Q: And the outcome [6]?
A: inactive

Q: Which outcome [3] does the source give for CN(C)[C@@H]1C(=O)C(C(N)=O)=C(O)[C@@]2(O)C(=O)C3=C(O)c4c(O)cccc4[C@@](C)(O)[C@H]3[C@H](O)[C@@H]12 here?
A: inactive

Q: And the Potency [8]?
A: 19.7 µM (active) and 7.82 µM (active)

Q: And the Potency [4]?
A: 158 µM (active) and 8.91 µM (active)

Q: What about the Potency [5] of the same compound?
A: 50.1 µM (active) and 2.51 µM (active)

Q: And the Potency [9]?
A: inactive

Q: And the Potency [10]?
A: inactive

Q: And the outcome [6]?
A: inactive

Q: With COC1=C[C@@H]2[C@@H]3Cc4ccc(OC)c(O)c4[C@]2(CCN3C)CC1=O as the compound, how does the Potency [2] read?
A: inactive

Q: Which results are given for Nc1c(Cl)c(Cl)c(Cl)c(Cl)c1Cl?
A: Potency [7]: inactive; Potency [8]: inactive; outcome [6]: inactive

Q: With O=C(NCC1CCOCC1)c1cnc(Nc2ccc(Cl)cc2Cl)nc1C(F)(F)F as the compound, how does the Potency [2] read?
A: inactive

Q: With COc1ccc(N(C(=O)Oc2c(C)cccc2C)c2ccnc(Nc3ccc(N4CCN(C)CC4)cc3)n2)c(OC)c1 as the compound, how does the Potency [2] read?
A: inactive

Q: Which outcome [1] does the source give for O=C1CCCN1CC#CCN1CCCC1 here?
A: inactive

Q: With CN1CCN(c2ccc([N+](=O)[O-])c3no[n+]([O-])c23)CC1 as the compound, how does the Potency [2] read?
A: inactive

Q: With CCNC(=O)CC1N=C(c2ccc(Cl)cc2)c2cc(OC)ccc2-n2c(C)nnc21 (centres undefined) as the compound, how does the Potency [2] read?
A: inactive

Q: For Cc1ccccc1-n1c(Cn2cnc3c(N)ncnc32)nc2cccc(C)c2c1=O, which Potency [2] is on record?
A: inactive

Q: Which Potency [2] does the source give for O=C(O)CNC(=O)c1c(O)c2ccccc2n(Cc2ccccc2)c1=O here?
A: 11.2 µM (active)

Q: Which Potency [2] does the source give for O=C(N[C@H]1CN2CCC1CC2)c1ccc(Cl)cc1 here?
A: inactive

Q: What about the outcome [1] of the same compound?
A: inactive

Q: For CC(C)N(CCNC(=O)CN1CCCC1=O)C(C)C, which Potency [2] is on record?
A: inactive

Q: For NCCc1c[nH]c2ccccc12, which Potency [2] is on record?
A: inactive

Q: What about the outcome [1] of the same compound?
A: inactive

Q: Which results are given for CC1=C(O)C(=O)C=C2C1=CC=C1[C@@]2(C)CC[C@@]2(C)[C@@H]3C[C@](C)(C(=O)O)CC[C@]3(C)CC[C@]12C?
A: Potency [8]: 5.53 µM (active) and 2.77 µM (active); Potency [4]: 79.4 µM (active); Potency [5]: 28.2 µM (active); Potency [10]: 18.5 µM (active) and 7.37 µM (active)

Q: What does the source list for CC(=O)NCCc1c[nH]c2ccccc12?
A: Potency [2]: inactive; outcome [1]: inactive

Q: Which Potency [2] does the source give for CC(C)[C@]12O[C@H]1[C@@H]1O[C@]13[C@]1(O[C@H]1C[C@H]1C4=C(CC[C@@]13C)C(=O)OC4)[C@@H]2O here?
A: inactive

Q: For CC1=NN=C(c2ccc(N)cc2)c2cc3c(cc2C1)OCO3, which outcome [1] is on record?
A: inactive

Q: With O=c1[nH]c2ccc(Cl)cc2c(N[C@@H]2CN3CCC2CC3)c1-c1nc2ccccc2[nH]1 as the compound, how does the Potency [2] read?
A: inactive

Q: With O=C(Oc1ccc([N+](=O)[O-])cc1)N1CCN(Cc2cccc(Oc3ccccc3)c2)CC1 as the compound, how does the Potency [2] read?
A: inactive

Q: Which Potency [2] does the source give for O=C(Oc1ccc([N+](=O)[O-])cc1)N1CCC(C(O)(c2ccc3c(c2)OCO3)c2ccc3c(c2)OCO3)CC1 here?
A: inactive

Q: For NCCc1c[nH]c2ccc(O)cc12, which Potency [2] is on record?
A: inactive

Q: And the outcome [1]?
A: inactive

Q: Which Potency [2] does the source give for CCOC(=O)Nc1ccc(NCc2ccc(F)cc2)cc1N here?
A: inactive

Q: For O=[N+]([O-])c1c(Cl)c(Cl)cc(Cl)c1Cl, which Potency [7] is on record?
A: inactive

Q: What about the Potency [8] of the same compound?
A: inactive

Q: And the activity change, negative = inhibition [6]?
A: 77.7% [at 3.57 µM]

Q: Which Potency [2] does the source give for CC(=O)N(C)c1cccc(-c2ccnc3c(C(=O)c4cccs4)cnn23)c1 here?
A: inactive

Q: What about the Potency [8] of the same compound?
A: inactive

Q: And the Potency [9]?
A: inactive

Q: And the Potency [10]?
A: inactive

Q: With CC(=O)Nc1ccc(OC[C@](C)(O)C(=O)Nc2ccc([N+](=O)[O-])c(C(F)(F)F)c2)cc1 as the compound, how does the Potency [2] read?
A: inactive

Q: Which Potency [2] does the source give for CCN1CCN(C(=O)Cc2ccc(Nc3ncc(F)c(Nc4ccc(C(=O)Nc5ccccc5Cl)cc4)n3)cc2)CC1 here?
A: inactive

Q: With CCc1c(C(=O)C(N)=O)c2c(OCC(=O)O)cccc2n1Cc1ccccc1 as the compound, how does the Potency [2] read?
A: inactive

Q: Which Potency [9] does the source give for C=CCN1CC[C@]23CCCCC2[C@H]1Cc1ccc(O)cc13 (some centres undefined) here?
A: inactive

Q: And the Potency [10]?
A: inactive

Q: And the outcome [6]?
A: inactive
